Inconclusive results are not listed. Calls of active or inactive are those of the source. Calls follow the shape of the dose curve; as a rule, active = well fitted activation curve with a large enough effect; inconclusive = small, poorly fitted or top-dose-only effect; inactive = no such curve, though single readings can be large or run the other way.

Chain of D(1A) dopamine receptor (Homo sapiens) (P21728 whole entry, looked up): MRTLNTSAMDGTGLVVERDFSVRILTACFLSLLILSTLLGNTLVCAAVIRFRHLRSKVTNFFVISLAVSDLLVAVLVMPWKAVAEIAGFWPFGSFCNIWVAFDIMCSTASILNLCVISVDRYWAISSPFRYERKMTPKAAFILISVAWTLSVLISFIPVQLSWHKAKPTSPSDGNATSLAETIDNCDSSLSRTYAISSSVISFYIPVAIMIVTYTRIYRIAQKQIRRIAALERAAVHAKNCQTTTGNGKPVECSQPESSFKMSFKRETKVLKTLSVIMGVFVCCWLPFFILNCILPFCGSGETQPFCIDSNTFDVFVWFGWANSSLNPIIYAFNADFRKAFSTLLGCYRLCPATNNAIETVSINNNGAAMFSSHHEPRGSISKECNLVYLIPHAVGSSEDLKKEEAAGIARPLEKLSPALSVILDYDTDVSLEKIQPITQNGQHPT

This assay addresses D(1A) dopamine receptor (Homo sapiens) (UniProt P21728). As to the kind of experiment: HTS Assay for Allosteric Agonists of the Human D1 Dopamine Receptor: Primary Screen for Potentiators (AID 488982). The conditions noted are these: HEK293 T-REx D1 inducible cells, calcium flux, kinetic fluorescence; series mostly up to 8.37 µM. From the text:
Dopamine receptors (DARs) are involved in the etiology and/or therapy of a number of neuropsychiatric and endocrine disorders. For instance, all receptor-based antiparkinsonian drugs work via stimulating the […] DAR subtype whereas all FDA-approved antipsychotic agents are antagonists of this receptor. […] There are three different types of allosteric modulators that we are seeking, two of which will stimulate or augment receptor signaling, allosteric agonists and potentiators, while the third, allosteric antagonists, will attenuate receptor signaling. The present primary screening assay measures compound agonism by tracking calcium flux in a […], inducible Hek293 Trex D1 cell line.
Freshly passaged cells are plated in 1536 well black, clear bottom plates at a density of 4000 cells/well in 3 ul of complete media containing 1x tetracycline inducer. After an overnight incubation at 30 C in 5% CO2, cells are loaded with 2 ul of the no wash Calcium Assay Kit (ABD Bioquest) and incubated at room temperature for 30 to 90 minutes. A 10 cycle (1 second/cycle) baseline measurement is taken and then the FDSS online 1536 pintool delivers 23 nl of compound library (as well as dopamine controls) to the plate. The plate is measured for kinetically at 1 cycle/sec for 180 seconds and is considered to be the agonist portion of the assay (eg, compounds which activate a positive calcium response during this portion are flagged as potential agonists). Following the 180 second read, 1 ul of an EC20 of dopamine is delivered by an onboard pipette head. Measurements are taken kinetically for an additional 180 seconds.
Turning to `CC(C)COC(=O)OCN1C(=O)CN(CCN2CC(=O)N(COC(=O)OCC(C)C)C(=O)C2)CC1=O`, the result was inactive.

For the molecule `CC(=O)O[C@H]1C[C@@H]2CC[C@@H]3[C@H](CC[C@@]4(C)[C@H]3C[C@H]([N+]3(C)CCCCC3)[C@@H]4OC(C)=O)[C@@]2(C)C[C@@H]1[N+]1(C)CCCCC1`, the result was inactive.

As for `C1CCc2nnnn2CC1`, the outcome was inactive.

With `O=C1CCC(c2ccc(-n3ccnc3)cc2)=NN1`, the outcome was inactive.

In the case of `C[C@]12CC[C@@H]3c4ccc(O)cc4CC[C@H]3[C@@H]1CC[C@@H]2O`, the result was inactive.

Regarding `CN1C2CCC1CC(OC(=O)c1c[nH]c3ccccc13)C2` (stereo not drawn), the result was inactive.

For the molecule `CNCCC(Oc1ccccc1C)c1ccccc1` (stereo not drawn), the outcome was inactive.

As for `CC1(C)CCC(NC(=O)[C@@H](N)CCC(=O)O)CC1`, the outcome was inactive.

For `C[C@@H]1C(=O)NC2=Nc3cccc(Cl)c3CN21`, the result was inactive.

Consider `CNCCC=C1c2ccccc2CCc2ccccc21`, for which the outcome was inactive.

`CCCn1c(=O)[nH]c(=O)c2[nH]cnc21`: the outcome was inactive.

For `CCCC1O[C@@H]2C[C@H]3[C@@H]4CCC5=CC(=O)C=C[C@]5(C)[C@H]4[C@@H](O)C[C@]3(C)[C@]2(C(=O)CO)O1` (stereo partly drawn), the result was inactive.

`C[N+]1(CCCCC[N+]2(C)CCCC2)CCCC1`: the outcome was inactive.

Turning to `Nc1cc(Cl)c(NC2=NCCN2)c(Cl)c1`, the result was inactive.

Regarding `CC(CCc1ccccc1)NCC(O)c1ccc(O)c(C(N)=O)c1` (stereo not drawn), the outcome was inactive.

Consider `COC(=O)[C@H]1[C@H]2C[C@H]3c4[nH]c5ccccc5c4CCN3C[C@H]2CC[C@@H]1O`, for which the result was inactive.

As to `N[C@H](CO)C(=O)O`, the outcome was inactive.

Take `COc1cc2c(cc1O)CC[C@@H]1[C@@H]2CC[C@]2(C)[C@@H](O)CC[C@@H]12`: the outcome was inactive.

Take `O=C(O)c1cc2cc(Cc3cccnc3)ccc2o1`: the result was inactive.

Regarding `COc1cc(NS(C)(=O)=O)ccc1Nc1c2ccccc2nc2ccccc12`, the result was inactive.

Regarding `CCC(NC(C)C)C(O)c1ccc(O)c(O)c1` (stereo not drawn), the result was inactive.

Consider `Oc1ccc(O)cc1`, for which the result was inactive.

For `N[C@@H](Cc1cnc[nH]1)C(=O)O`, the outcome was inactive.

Values taken from PubChem BioAssay (NCATS).
